For 40 compounds, activity remaining results are on record in PubChem BioAssay.

Structures are written as SMILES. The source made the active and inactive calls. How the calls were made is not given here.

This experiment concerns Aerobactin synthetase IucA (Klebsiella pneumoniae hvKP1). The experiment can be described thus: Biochemical IucA enzyme inhibition primary screen of the Spectrum library (AID 1346200).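 Further: 100% = wells without compound and 0% = wells lacking enzyme.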 To be noted: malachite green pyrophosphate, A620, at 8 µM, active compounds read low.
Take `O=C1c2ccccc2C(=O)C1c1ccccc1`: the activity remaining was 121% (inactive).
For the compound `Cc1ccc(C(C)C)cc2c(C)ccc1-2`, the activity remaining is 121% (inactive).
For `CC1=CC(=O)c2ccccc2C1=O` the value was 117% (inactive).
For `C[C@H](CCC(=O)O)[C@H]1CCC2C3C(CC[C@@]21C)[C@@]1(C)CC[C@@H](O)C[C@H]1C[C@@H]3O` (stereo not given in full) the value was 105% (inactive).
As for `C=CCc1ccc(O)c(OC)c1`, the activity remaining is 115% (inactive).
For `CC1CCc2cc(F)cc3c(=O)c(C(=O)O)cn1c23` (stereo not given) the value was 119% (inactive); for `Cc1[nH]c(C)c(Cl)c(=O)c1Cl`, 121% (inactive).
For `C=C1C2CC[C@@]3(C)[C@H](c4ccoc4)OC(=O)C[C@]13O[C@H]1CC(=O)C(C)(C)[C@H](C(O)C(=O)OC)[C@@]21C` (stereo not given in full) the value was 95.2% (inactive); for `COc1ccc2c(c1)c(CC(=O)OCC(=O)O)c(C)n2C(=O)c1ccc(Cl)cc1`, 92.7% (inactive); for `Cc1ccccc1OCC(O)CO` (stereo not given), 95.2% (inactive).
For `CC(=O)O[C@@](C)(CCC=C(C)C)C1CC=C(C)CC1` (stereo not given in full) the value was 91.6% (inactive).
In the case of `CN1CCCC(n2nc(Cc3ccc(Cl)cc3)c3ccccc3c2=O)CC1` (stereo not given), the activity remaining is 106% (inactive).
For `NCC1CCCCC1CC(=O)O` (stereo not given) the value was 98.9% (inactive); for `O=C(CCc1ccc(O)cc1)c1c(O)cc(O)cc1O[C@@H]1O[C@H](CO)[C@@H](O)[C@H](O)[C@H]1O`, 105% (inactive).
For `COc1ccc2c(c1)OCc1c-2oc2cc(OC)ccc12` the value was 90.7% (inactive); for `CC(=O)[C@@]1(O)CCC2C3CCC4=CC(=O)CC[C@]4(C)C3CC[C@@]21C` (stereo not given in full), 72.4% (inactive).
In the case of `CC1=CC(=O)C2C(C)(C)CCC[C@]2(C)[C@@]1(O)CCc1ccoc1` (stereo not given in full), the activity remaining was 105% (inactive).
For `COc1cc2c(cc1OC)C(=O)C(CC1CCN(Cc3ccccc3)CC1)C2` (stereo not given) the value was 107% (inactive).
For `CN[C@@H]1C(OC2[C@H](O[C@H]3[C@H](O)[C@@H](O)[C@H](N=C(N)N)[C@@H](O)[C@@H]3N=C(N)N)OC(C)[C@]2(O)CO)OC(CO)C(O)C1O` (stereo not given in full) the value was 111% (inactive).
For `COc1ccc2c(c1)O[C@@H]1COc3cc(OC)c(OC)cc3[C@@H]1C2=O` the value was 111% (inactive); for `OC/C=C/c1ccc(O)c(O)c1`, 81.7% (inactive); for `CC(=O)N[C@@H](CC(C)C)C(=O)O`, 93.2% (inactive).
As for `CCC(C(=O)O)c1ccccc1` (stereo not given), the activity remaining is 123% (inactive).
For `NC(N)=NS(=O)(=O)c1ccc(N)cc1` the value was 98.6% (inactive).
For `COc1ccc2c(c1OC)OC[C@@H](c1ccc(OC)c(OC)c1OC)C2` the value was 95.9% (inactive); for `C[C@@H]1CC[C@@]2(OC1)O[C@H]1CC3C4CC[C@H]5C[C@@H](O)CC[C@]5(C)C4CC[C@]3(C)[C@H]1[C@@H]2C` (stereo not given in full), 101% (inactive); for `CC(=O)O[C@]1(C(C)=O)CCC2C3C[C@H](C)C4=CC(=O)CC[C@]4(C)C3CC[C@@]21C` (stereo not given in full), 95.7% (inactive).
For `CC[C@H](C)C(=O)O[C@H]1C[C@@H](C)C=C2C=C[C@H](C)[C@H](CC[C@@H]3C[C@@H](O)CC(=O)O3)[C@H]21` the value was 119% (inactive); for `CO/N=C(/C(=O)NC1C(=O)N2C(C(=O)O)=C(COC(N)=O)CSC12)c1ccco1` (stereo not given), 92.5% (inactive).
As for `COc1cc(NS(C)(=O)=O)ccc1Cc1c2ccccc2nc2ccccc12`, the activity remaining was 104% (inactive).
For `Oc1cccc(O)c1`, the activity remaining was 116% (inactive).
For `CC(=O)O[C@@H]1CC2C(C)(C)C(=O)C3OC3[C@]2(C)C2CC[C@@]3(C)[C@H](c4ccoc4)OC(=O)C4OC43[C@@]21C` (stereo not given in full) the value was 101% (inactive); for `C=C[C@@]1(C)CC(=O)[C@@]2(O)[C@](C)(O1)[C@@H](OC(C)=O)[C@@H](O)C1C(C)(C)CC[C@H](O)[C@@]12C` (stereo not given in full), 82.4% (inactive); for `CCCc1ncc(C[n+]2ccccc2C)c(N)n1`, 111% (inactive).
For `NCC[C@@H](O)C(=O)N[C@@H]1C[C@H](N)[C@@H](O[C@H]2O[C@H](CN)[C@@H](O)[C@H](O)[C@H]2O)[C@H](O)[C@H]1O[C@H]1O[C@H](CO)[C@@H](O)[C@H](N)C1O` (stereo not given in full) the value was 113% (inactive); for `CC(C)C[C@@H](NC(=O)OCC1c2ccccc2-c2ccccc21)C(=O)O`, 119% (inactive); for `CCCCCCCCCCCCCCCC(=O)OC[C@H](NC(=O)C(Cl)Cl)[C@H](O)c1ccc([N+](=O)[O-])cc1`, 95.5% (inactive).
For `COc1cccc2c1CCC1CC(=O)CC[C@]21C` (stereo not given in full) the value was 119% (inactive); for `CC(=O)OCC(=O)[C@@]1(O)[C@H](C)CC2C3CCC4=CC(=O)C=C[C@]4(C)[C@@]3(F)[C@@H](O)C[C@@]21C` (stereo not given in full), 119% (inactive).
On to `CC1=CCc2c(cc3oc(C)cc(=O)c3c2O)OC1`, for which the activity remaining is 120% (inactive).
